Sampled rows, rich in hits. Any-hit rate of the full collection: about 3%.
IP6K1 inhibitor: Primary qHTS assay for small molecule inhibitors of Inositol hexaphosphate kinase 1 (IP6K1); IP6K1 kinase, ADP-Glo luminescence, 2 h; active compounds read low; activity change, % (series mostly up to about 58 µM); hit rate 0.81% among 140,000; in the data active = activity change below about -25%; note: % is set by controls: 0 for no effect and ±100 for the full control effect
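ADP-Glo luminescence measures ADP made by human IP6K1 during a 2 h RT reaction with ATP/IP6 (mix at 1.3 mM/130 uM); top library doses 57.5 and 19.1 uM final.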
KDM5B inhibitor: Primary screen for KDM5B Histone Demethylases FDH-coupled qHTS; Lysine-specific demethylase 5B (Homo sapiens), Q9UGL1; KDM5B demethylase, FDH-coupled NADH fluorescence (FDH is formaldehyde dehydrogenase); Potency, µM (doses to about 57.7 µM), most hits filed as inhibitors; hit rate 2.6% among 220,000; AID 1347165, 2019; note: potency is the fitted concentration of half-maximal effect; 0% is about no effect; nearly all actives have a fitted effect of over 70% in size
Target sequence (Q9UGL1 whole entry, looked up): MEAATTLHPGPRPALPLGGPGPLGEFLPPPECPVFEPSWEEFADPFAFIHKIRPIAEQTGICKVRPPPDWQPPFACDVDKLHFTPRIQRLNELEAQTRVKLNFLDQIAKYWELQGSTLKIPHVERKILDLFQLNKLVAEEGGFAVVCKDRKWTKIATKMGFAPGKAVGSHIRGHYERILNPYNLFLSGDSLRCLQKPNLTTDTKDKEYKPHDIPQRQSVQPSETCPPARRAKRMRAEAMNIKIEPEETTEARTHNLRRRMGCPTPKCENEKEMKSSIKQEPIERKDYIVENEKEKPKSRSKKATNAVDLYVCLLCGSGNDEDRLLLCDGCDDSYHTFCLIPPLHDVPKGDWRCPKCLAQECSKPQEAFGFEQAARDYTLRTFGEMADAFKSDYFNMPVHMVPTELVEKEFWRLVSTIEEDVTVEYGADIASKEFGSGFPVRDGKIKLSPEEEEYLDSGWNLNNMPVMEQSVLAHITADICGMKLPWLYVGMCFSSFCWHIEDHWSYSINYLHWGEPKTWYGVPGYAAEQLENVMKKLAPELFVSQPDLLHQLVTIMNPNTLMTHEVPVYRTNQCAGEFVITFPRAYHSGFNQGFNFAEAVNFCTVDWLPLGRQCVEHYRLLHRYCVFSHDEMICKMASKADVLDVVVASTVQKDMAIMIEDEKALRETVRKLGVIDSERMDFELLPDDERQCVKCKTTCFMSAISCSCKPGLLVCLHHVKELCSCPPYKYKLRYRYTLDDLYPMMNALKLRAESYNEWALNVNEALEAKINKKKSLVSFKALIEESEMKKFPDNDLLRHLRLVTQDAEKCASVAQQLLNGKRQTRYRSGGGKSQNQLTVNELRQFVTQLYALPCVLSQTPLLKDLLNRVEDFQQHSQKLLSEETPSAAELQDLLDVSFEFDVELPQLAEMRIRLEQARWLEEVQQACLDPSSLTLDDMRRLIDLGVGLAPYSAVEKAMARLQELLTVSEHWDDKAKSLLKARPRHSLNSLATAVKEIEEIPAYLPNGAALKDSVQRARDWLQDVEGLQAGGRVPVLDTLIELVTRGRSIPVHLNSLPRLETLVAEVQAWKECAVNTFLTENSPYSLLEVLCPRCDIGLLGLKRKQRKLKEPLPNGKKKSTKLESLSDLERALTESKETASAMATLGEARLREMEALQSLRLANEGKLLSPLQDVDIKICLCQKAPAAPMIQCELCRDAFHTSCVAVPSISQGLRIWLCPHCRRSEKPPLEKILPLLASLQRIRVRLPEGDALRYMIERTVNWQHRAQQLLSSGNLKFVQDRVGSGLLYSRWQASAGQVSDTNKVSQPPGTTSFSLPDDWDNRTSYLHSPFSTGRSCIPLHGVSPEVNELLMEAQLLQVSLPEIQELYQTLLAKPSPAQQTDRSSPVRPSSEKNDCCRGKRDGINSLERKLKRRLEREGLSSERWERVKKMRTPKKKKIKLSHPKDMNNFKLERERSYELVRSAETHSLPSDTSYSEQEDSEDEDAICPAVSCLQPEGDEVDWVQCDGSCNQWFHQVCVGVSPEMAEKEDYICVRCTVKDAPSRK
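Coupled FDH/NAD⁺ fluorescence readout. KDM5BΔAP 200 nM final; compound titration, 10 min RT preincubation; substrate mix 12.5 µM H3K4me3, 25 µM 2-OG, 50 µM Fe(II), 100 µM ascorbate, 0.25 mM NAD⁺, 0.25 U/mL FDH; ΔRFU over 30 min.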
HEK293 viab: GF-AFC viability counterscreen for inhibitors of alpha-synuclein gene (SNCA) expression. HEK-293-SNCA-luc viability, GF-AFC fluorescence, 24 h. Potency, µM (series often up to 57.1 µM), without a hit: at the highest dose activity change, negative = cytotoxicity, actives largely listed as cytotoxic. hit rate 0.12% among 150,000;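 note: potency is the fitted concentration of half-maximal effect; 0% = DMSO-treated cells and -100% = medium-only wells without cells; nearly all actives have a fitted effect of over 30% in size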
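Cytotoxicity counterscreen: after 24 h compound treatment of genome-edited SNCA-luciferase HEK-293 cells, live-cell protease substrate GF-AFC read by fluorescence after 30 min; activity scaled between DMSO (0%) and medium-only (-100%), curves Hill-fitted.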
SNCA expr inh: Primary qHTS assay for inhibitors of alpha-synuclein gene (SNCA) expression | HEK-293 SNCA-luciferase knock-in, luminescence, 24 h | Potency, µM (series often up to 57.2 µM), for inactives: top-dose activity change, negative = inhibition, usual class: inhibitors | hit rate 0.17% among 140,000 | AID 1671194, 2021;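 note: potency is the fitted concentration of half-maximal effect; plate controls were DMSO cells for no effect and cell-free wells for full effect; nearly all actives have a fitted effect of over 45% in size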
IP6K1 inh cnf: Confirmatory qHTS assay for small molecule inhibitors of Inositol hexaphosphate kinase 1 (IP6K1); shares compounds with IP6K1 inhibitor; recombinant IP6K1 kinase, ADP-Glo luminescence, 2 h; Potency, µM (series often up to 49 µM), for the others: at the top dose activity change, negative = inhibition, usual class: inhibitors; hit rate 13% among 1,200; AID 1645852, 2021; note: potency is the fitted concentration of half-maximal effect; % is set by controls: 0 for no effect and ±100 for the full control effect; nearly all actives have a fitted effect of over 65% in size
Starred values were filed as active, the others as inactive; i = inactive; ? = inconclusive; . = no result shown; ! = not active in a repeat; [ ] = another dose, or the depositor's remark. Unless noted, calls come from the whole dose curve; as a rule, active = well fitted curve in the direction sought with a large enough effect; inconclusive = small, poorly fitted or top-dose-only effect, or another doubt; inactive = no such curve, though single readings can be large; an effect the other way counts as inactive or inconclusive.

SMILES | IP6K1 inhibitor | KDM5B inhibitor | HEK293 viab | SNCA expr inh | IP6K1 inh cnf
CN1CC[C@@H](c2c(O)cc(O)c3c(=O)cc(-c4ccccc4Cl)oc23)[C@@H](O)C1 | . | . | ? | 0.215µM* | ?
CO/N=C(/C(=O)N[C@@H]1C(=O)N2C(C(=O)O)=C(CSC(=O)c3ccco3)CS[C@H]12)c1csc(N)n1 | -49.4*! | . | 6.8% | . | ?
O=C(NCc1ccc(C(F)(F)F)cc1)C1CCN(C(=O)c2ccc(-c3cccs3)cc2)CC1 | -12.1 | . | . | . | .
Cc1cc(O)c2ccccc2c1O | -27.9* | . | -8.5%[23.9 µM] | -5.8%[25.6 µM] | ?
O=C(NCc1cccc(C(F)(F)F)c1)C1CCCN(Cc2cccc(-c3ccc(F)cc3F)c2)C1 (stereo unspecified) | -5.2 | . | -12.0% | ? | .
COc1ccccc1C(=O)Nc1ccc(S(=O)(=O)Nc2nc(C)cc(C)n2)cc1 | -28.9* | ? | -18.0% | 33.3% | ?
CCCCCCCCn1cc(CN(CC)CC)c2cc(-c3cnc(N)nc3)ccc21 | -35.1* | . | ? | . | ?
COc1cccc(-c2ncc3c(n2)OCCN(c2ccccc2)C3=O)c1 | -26.6* | 28.2µM* | -7.5%[87.6 µM] | ? | ?
Cn1cnnc1SCC(=O)Nc1cc(C(=O)O)cc(C(=O)O)c1 | -29.9* | i | 3.6% | ? | -3.1%
COc1ccc(-c2c(C(=O)NCc3ccccn3)nc3sccn23)cc1 | -30.2* | . | -5.8% | -4.2% | 0.8%
COc1ccc(OC)c(NC(=O)Cn2ccn3nc(-c4ccccc4)c(CO)c3c2=O)c1 | 43.4 | ? | 3.2% | -4.9% | .
COc1cccc(Cn2cc(S(=O)(=O)c3ccc(C)cc3)c(=O)c3cc4c(cc32)OCO4)c1 | -29.9* | ? | -7.9% | 69.2% | 11.2%
CN1CCCC2(C1)CN(Cc1cccnc1)c1ccc(C(=O)Nc3ccccc3)cc12 (stereo unspecified) | -4.0 | ? | -0.1%[87.6 µM] | -6.0%[87.6 µM] | .
O=c1c(O)c(-c2ccc(O)c(O)c2)oc2cc(O)cc(O)c12 | -54.9* | . | -20.4% | 42.5% | 0.461µM*
O=C(NC1CCN(c2ccnc3ccnn23)CC1)c1cc(F)ccc1Br | 12.3 | . | 1.8%[87.6 µM] | -14.1%[87.6 µM] | .
CC1(CNc2ccccc2)COc2ccc(C(=O)NCc3cccnc3)cc2N1 (stereo unspecified) | -12.1 | i | -2.3%[87.6 µM] | 2.9%[87.6 µM] | .
COc1ccc(C(O)Cn2ccn3nc(-c4ccc(C(C)C)cc4)cc3c2=O)cc1 (stereo unspecified) | 0.0 | i | 0.1% | 50.3% | .
O=C1C(SCCO)=C(SCCO)C(=O)c2ccccc21 | . | . | 1.0% | ? | 10.3µM*
O=C(Nc1cnc(N2CCC(N3CCCCC3)CC2)c(C(=O)O)c1)c1ccc(Br)cc1 | -34.3* | ? | 4.6% | -7.3% | ?
CC(C)C(=O)Nc1cccc(C(=O)Nc2nnc(C(F)(F)F)s2)c1 | -28.9* | i[11.5 µM] | -0.2% | 70.6% | -10.6%
Cc1ccc(C2Cn3nnc(C(=O)N4CCC(C(=O)NC5CCC(C)CC5)CC4)c3CO2)cc1 (stereo unspecified) | -29.8* | i | 0.5% | 5.2% | -10.4%
COc1ccc(-c2c(-c3cc(C(=O)O)ccn3)ncn2C)cc1 | -34.7* | . | -20.3% | . | ?
O=C1CCN(C(=O)C2CCCC2)CCCC(C(=O)N2CCN(c3ccccn3)CC2)CCN1 (stereo unspecified) | -1.2 | ? | 9.1% | 18.1% | .
O=C(NCCc1ccccc1)N1CCC(c2noc(COc3ccc(F)cc3)n2)C1 (stereo unspecified) | 6.3 | . | 2.8% | 18.2% | .
Cc1ccc(Nc2ccnc(N3CCC(C(=O)NC4CC4)CC3)n2)cc1 | 5.3 | . | -4.8%[12.5 µM] | 32.7%[87.6 µM] | .
SMILES | IP6K1 inhibitor | KDM5B inhibitor | HEK293 viab | SNCA expr inh | IP6K1 inh cnf
CC(=O)N1C[C@@H]2CCCN3CCC[C@@H]([C@H]23)[C@H]1CCCC(=O)N1CCN(c2ccccc2)CC1 | 2.3 | i | -13.0% | -8.0% | .
COc1ccccc1-c1nc2nccc(-c3ccco3)n2n1 | -9.2 | ? | -4.4% | 11.2% | .
Cc1ccc(C(=O)NC2CCN(c3nccc(Nc4ccccc4F)n3)CC2)cc1 | 7.2 | . | -0.9%[12.5 µM] | -4.7% | .
COc1cccc(NC(=O)c2ccnc(-c3nnc4ccc(Nc5ccccc5)nn34)c2)c1 | -15.1 | i | ? | -28.3% | .
CC(C)Cc1nc(CN(C)C(=O)c2cccc(CCC(C)(C)O)c2)no1 | -31.8* | i | -7.5% | ? | -12.4%
Nc1ccc(N=Nc2ccccc2)c(N)n1 | -36.5* | . | 12.7%[23.9 µM] | 143.1%[25.6 µM] | ?
O=C(O)C1=CC(=C(c2ccc(O)c(C(=O)O)c2)c2ccc(O)c(C(=O)O)c2)C=CC1=O | . | . | 7.5% | -1.1% | 1.46µM*
O=C(Nc1cccnc1)c1cc(-c2ccccc2F)cc2c1OCCN2Cc1cccnc1 | -49.2* | 35.5µM* | ? | ? | ?
COc1ccc(F)cc1-c1cccc(C(=O)NCCNC(=O)c2ccccn2)c1 | -0.9 | . | 7.8% | 34.6% | .
O=C(NCc1ccc(F)cc1)C1CCCN(c2nccc(Nc3ccccc3F)n2)C1 (stereo unspecified) | 6.4 | . | -8.5%[12.5 µM] | 3.7% | .
COc1cc(O)c2c(c1)/C=C/C[C@H](O)[C@H](O)C(=O)/C=C\C[C@H](C)OC2=O | -30.1* | . | 23.8µM* | . | ?
Clc1cccc(-c2ccc(CN3CCN(C4CCNC4)CC3)o2)c1 (stereo unspecified) | -27.8* | ? | 1.2% | 43.2% | -24.0%
CN(C)c1ccc(C(=O)N2CCN(S(C)(=O)=O)[C@H](C(=O)N[C@H](Cc3c[nH]c4ccccc34)C(N)=O)C2)cc1 | -12.6 | i | 1.3% | 14.0% | .
COc1ccccc1-c1ccc(CN2CCCC(c3nc4ccc(F)cc4c(=O)[nH]3)C2)cc1 (stereo unspecified) | 7.1 | ? | 1.6% | -15.6% | .
N#CC(=Cc1ccc(O)c(O)c1)C(=O)NCc1ccccc1 | . | . | -7.8% | -23.9% | ?
Oc1ccc(Nc2nc(-c3ccc(Cl)cc3)cs2)cc1 | -32.1* | . | -18.6% | . | ?
CCc1ccc(S(=O)(=O)c2cnc(SCC(=O)Nc3ccc(OC)cc3OC)[nH]c2=O)cc1 | -28.2* | ? | 24.0% | 6.6% | ?
Cc1ccc2c(n1)sc1c(=O)n(-c3cccc(C(F)(F)F)c3)nnc12 | -27.5* | ? | -3.8% | 21.1% | -17.1%
COCCN1CCCC[C@]2(C[C@H](C(=O)O)[C@H](c3ccco3)N2C(=O)Cc2cccs2)C1=O | -25.1* | . | . | . | ?
COc1cccc(NC(=O)c2cnc3c(c2)N(C(=O)Cc2cn(C)c4ccccc24)CCC3)c1 | 13.2 | ? | ? | 10.2% | .
Cc1nc(-c2ccc(C)c(S(=O)(=O)N3CCC(C(=O)Nc4ccc(Cl)cc4)CC3)c2)no1 | -25.9* | i | -0.8% | ? | 3.6%
COCCNC(=O)c1ccc2c(=O)n(CCc3ccccc3)c(SCC(=O)CC(=O)OC)nc2c1 | -25.0* | i | -3.1% | -20.2% | -10.2%
Cc1nn(-c2ccccc2)c(OC(=O)c2ccccc2)c1S(=O)(=O)c1ccccc1 | -32.9* | ? | 8.6% | -17.9% | 45.7%

Assay outcomes: PubChem, National Center for Advancing Translational Sciences (NCATS)
